Laboratory results taken from PMC7862700, “An all-to-all approach to the identification of sequence-specific readers for epigenetic DNA modifications on cytosine”.

Key:
Test in all cases: DAPPL (digital affinity profiling via proximity ligation, sequencing); 10 mM Tris-HCl pH 7.5, 50 mM NaCl, 1 mM DTT, 4% glycerol, room temperature, 30 min; GST-TFs on glutathione beads, 16-mer random dsDNA library, 0.1% formaldehyde crosslink after washing; high values mean tight binding
FEV = target: T1, FEV (Homo sapiens, UniProt Q99581 1-238); conditions: protein: recombinant; tags: N-terminal GST; dsDNA, one strand shown
T1 sequence: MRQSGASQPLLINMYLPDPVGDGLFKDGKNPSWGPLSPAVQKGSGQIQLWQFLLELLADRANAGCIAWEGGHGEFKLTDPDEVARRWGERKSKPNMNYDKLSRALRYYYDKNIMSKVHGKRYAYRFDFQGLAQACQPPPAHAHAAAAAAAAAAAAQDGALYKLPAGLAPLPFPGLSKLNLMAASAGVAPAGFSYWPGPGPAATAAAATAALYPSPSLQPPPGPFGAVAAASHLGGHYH
Method in brief: (§1)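 Sequencing on an Illumina NextSeq500 followed washing, crosslinking with 0.1% formaldehyde, proximity ligation (BsaI/T4 ligase, 1 h, 37 °C) and PCR amplification of pools that had been incubated for 30 min at room temperature with 200 nmole of a random double-stranded 16-mer DNA library in Tris/NaCl/DTT/glycerol buffer. Each pool held DNA-barcoded human transcription factors, expressed in yeast as GST fusions and captured on glutathione beads, plus a tag-only sample. Binding signal is a hexamer's read frequency for a factor divided by its frequency in the tag-only sample.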

ETV5 = ETV5 (Homo sapiens, UniProt P41161 1-510); conditions: protein: recombinant; tags: N-terminal GST; dsDNA, one strand shown
Method in brief: as §1

HSF1 = HSF1 (Homo sapiens, UniProt Q00613 1-529); conditions: protein: recombinant; tags: N-terminal GST; chain copies: 3; dsDNA, one strand shown
Method in brief: as §1

SPIC = target: T2, SPIC (Homo sapiens, UniProt Q8N5J4 1-248); conditions: protein: recombinant; tags: N-terminal GST; dsDNA, one strand shown
T2 sequence: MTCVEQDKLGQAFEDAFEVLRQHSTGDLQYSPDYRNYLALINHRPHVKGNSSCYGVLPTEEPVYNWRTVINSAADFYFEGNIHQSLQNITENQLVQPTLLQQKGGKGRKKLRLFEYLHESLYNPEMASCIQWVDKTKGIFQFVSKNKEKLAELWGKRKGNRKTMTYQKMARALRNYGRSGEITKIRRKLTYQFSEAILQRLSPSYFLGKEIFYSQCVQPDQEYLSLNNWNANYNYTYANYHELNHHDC
Method in brief: as §1

ELF4 = ELF4 (Homo sapiens, UniProt Q99607 1-663); conditions: protein: recombinant; tags: N-terminal GST; dsDNA, one strand shown
Method in brief: as §1

ELK4 = target: T3, ELK4 (Homo sapiens, UniProt P28324-2 1-405); conditions: protein: recombinant; tags: N-terminal GST; dsDNA, one strand shown
T3 sequence: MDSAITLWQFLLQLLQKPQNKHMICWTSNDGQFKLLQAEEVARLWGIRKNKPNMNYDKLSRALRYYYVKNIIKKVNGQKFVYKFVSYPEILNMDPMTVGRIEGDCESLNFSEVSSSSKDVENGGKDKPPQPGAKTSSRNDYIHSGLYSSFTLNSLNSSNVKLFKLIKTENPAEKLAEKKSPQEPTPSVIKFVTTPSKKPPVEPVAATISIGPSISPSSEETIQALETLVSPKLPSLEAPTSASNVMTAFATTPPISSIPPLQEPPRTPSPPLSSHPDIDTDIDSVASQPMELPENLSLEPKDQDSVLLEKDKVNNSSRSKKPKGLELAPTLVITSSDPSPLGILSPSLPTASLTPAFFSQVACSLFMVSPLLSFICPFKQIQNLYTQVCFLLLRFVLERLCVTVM
Method in brief: as §1

ETV2 = target: T4, ETV2 (Homo sapiens, UniProt O00321 1-342); conditions: protein: recombinant; tags: N-terminal GST; dsDNA, one strand shown
T4 sequence: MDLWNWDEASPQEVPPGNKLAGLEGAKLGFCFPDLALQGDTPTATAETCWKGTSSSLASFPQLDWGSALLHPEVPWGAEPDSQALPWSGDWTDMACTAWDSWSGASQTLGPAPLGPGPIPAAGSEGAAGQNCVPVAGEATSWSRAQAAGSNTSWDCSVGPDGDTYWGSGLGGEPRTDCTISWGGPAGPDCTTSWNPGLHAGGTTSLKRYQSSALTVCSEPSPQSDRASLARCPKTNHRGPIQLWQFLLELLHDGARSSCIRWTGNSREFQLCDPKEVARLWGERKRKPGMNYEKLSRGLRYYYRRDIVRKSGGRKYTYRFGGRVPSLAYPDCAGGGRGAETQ
Method in brief: as §1

ELF3 = target: T5, ELF3 (Homo sapiens, UniProt P78545 1-371); conditions: protein: recombinant; tags: N-terminal GST; dsDNA, one strand shown
T5 sequence: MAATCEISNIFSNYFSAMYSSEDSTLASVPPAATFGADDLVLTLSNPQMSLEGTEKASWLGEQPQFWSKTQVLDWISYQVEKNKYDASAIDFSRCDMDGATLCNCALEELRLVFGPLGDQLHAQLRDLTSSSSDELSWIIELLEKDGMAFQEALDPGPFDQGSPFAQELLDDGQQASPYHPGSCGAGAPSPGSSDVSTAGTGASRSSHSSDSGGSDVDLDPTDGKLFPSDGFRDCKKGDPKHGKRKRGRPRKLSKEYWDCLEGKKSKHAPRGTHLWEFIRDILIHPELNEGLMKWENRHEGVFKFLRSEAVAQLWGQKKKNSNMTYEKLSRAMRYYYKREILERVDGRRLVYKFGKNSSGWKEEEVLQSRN
Method in brief: as §1

ETV1 = ETV1 (Homo sapiens, UniProt P50549 1-477); conditions: protein: recombinant; tags: N-terminal GST; dsDNA, one strand shown
Method in brief: as §1

ERF = target: T6, ERF (Homo sapiens, UniProt P50548 1-548); conditions: protein: recombinant; tags: N-terminal GST; dsDNA, one strand shown
T6 sequence: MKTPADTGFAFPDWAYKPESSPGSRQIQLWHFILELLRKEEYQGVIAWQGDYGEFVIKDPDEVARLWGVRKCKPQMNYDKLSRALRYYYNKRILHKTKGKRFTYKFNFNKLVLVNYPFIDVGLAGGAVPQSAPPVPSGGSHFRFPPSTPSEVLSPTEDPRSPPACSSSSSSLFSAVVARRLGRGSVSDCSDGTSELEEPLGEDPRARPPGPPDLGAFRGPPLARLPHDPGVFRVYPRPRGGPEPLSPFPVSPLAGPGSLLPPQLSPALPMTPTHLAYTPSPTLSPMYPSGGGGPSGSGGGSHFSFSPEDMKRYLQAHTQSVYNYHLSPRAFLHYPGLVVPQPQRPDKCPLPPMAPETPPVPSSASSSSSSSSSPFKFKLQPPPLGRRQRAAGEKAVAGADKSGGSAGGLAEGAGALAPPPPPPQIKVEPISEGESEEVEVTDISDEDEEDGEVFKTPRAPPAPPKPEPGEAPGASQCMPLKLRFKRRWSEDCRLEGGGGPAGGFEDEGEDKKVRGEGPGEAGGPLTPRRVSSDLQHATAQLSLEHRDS
Method in brief: as §1

ETV3L = target: T7, ETV3L (Homo sapiens, UniProt Q6ZN32 1-361); conditions: protein: recombinant; tags: N-terminal GST; dsDNA, one strand shown
T7 sequence: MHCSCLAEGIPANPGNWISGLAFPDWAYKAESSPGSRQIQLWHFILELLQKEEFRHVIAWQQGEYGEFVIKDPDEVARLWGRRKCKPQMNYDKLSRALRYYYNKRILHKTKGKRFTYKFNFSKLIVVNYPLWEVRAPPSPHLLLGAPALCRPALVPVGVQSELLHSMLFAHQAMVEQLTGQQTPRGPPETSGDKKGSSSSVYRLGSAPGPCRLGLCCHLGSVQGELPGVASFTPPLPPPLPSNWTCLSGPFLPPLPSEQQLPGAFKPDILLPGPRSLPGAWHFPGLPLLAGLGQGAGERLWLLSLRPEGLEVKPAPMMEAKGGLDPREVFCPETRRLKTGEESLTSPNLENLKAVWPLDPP
Method in brief: as §1

ETS2 = target: T8, ETS2 (Homo sapiens, UniProt P15036 1-469); conditions: protein: recombinant; tags: N-terminal GST; dsDNA, one strand shown
T8 sequence: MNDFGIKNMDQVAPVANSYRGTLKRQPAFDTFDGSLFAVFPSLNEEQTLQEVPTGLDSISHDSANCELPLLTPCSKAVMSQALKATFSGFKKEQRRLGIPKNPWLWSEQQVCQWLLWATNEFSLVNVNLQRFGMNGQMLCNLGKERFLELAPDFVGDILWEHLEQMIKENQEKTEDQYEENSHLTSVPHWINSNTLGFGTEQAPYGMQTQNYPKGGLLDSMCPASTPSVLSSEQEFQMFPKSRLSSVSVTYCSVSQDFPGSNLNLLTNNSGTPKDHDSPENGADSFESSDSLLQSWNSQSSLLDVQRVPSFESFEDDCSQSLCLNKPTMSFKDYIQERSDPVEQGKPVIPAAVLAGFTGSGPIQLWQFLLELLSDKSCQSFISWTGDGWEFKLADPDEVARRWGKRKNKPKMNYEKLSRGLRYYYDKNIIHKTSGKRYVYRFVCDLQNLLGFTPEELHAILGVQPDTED
Method in brief: as §1

SPDEF = target: T9, SPDEF (Homo sapiens, UniProt O95238 1-335); conditions: protein: recombinant; tags: N-terminal GST; dsDNA, one strand shown
T9 sequence: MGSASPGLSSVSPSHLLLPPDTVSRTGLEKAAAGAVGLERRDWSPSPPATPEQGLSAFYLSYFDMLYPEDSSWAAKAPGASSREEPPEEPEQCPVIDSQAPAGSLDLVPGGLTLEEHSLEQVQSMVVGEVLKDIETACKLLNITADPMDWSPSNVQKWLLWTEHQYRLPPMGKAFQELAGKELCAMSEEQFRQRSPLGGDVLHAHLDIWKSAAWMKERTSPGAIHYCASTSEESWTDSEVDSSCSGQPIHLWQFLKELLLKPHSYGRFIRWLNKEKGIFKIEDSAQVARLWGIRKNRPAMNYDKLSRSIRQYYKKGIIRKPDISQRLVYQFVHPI
Method in brief: as §1

ETV7 = target: T10, ETV7 (Homo sapiens, UniProt Q9Y603 1-341); conditions: protein: recombinant; tags: N-terminal GST; dsDNA, one strand shown
T10 sequence: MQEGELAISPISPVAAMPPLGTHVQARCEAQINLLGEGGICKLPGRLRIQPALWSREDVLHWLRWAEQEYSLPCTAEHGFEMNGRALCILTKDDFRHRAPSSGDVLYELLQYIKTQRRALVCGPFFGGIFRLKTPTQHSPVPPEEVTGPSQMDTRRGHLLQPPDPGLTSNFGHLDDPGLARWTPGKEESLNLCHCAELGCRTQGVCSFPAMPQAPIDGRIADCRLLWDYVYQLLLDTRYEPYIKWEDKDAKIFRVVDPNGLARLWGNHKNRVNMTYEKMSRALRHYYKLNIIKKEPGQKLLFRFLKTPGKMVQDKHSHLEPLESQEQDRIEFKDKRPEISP
Method in brief: as §1

ELF5 = target: T11, ELF5 (Homo sapiens, UniProt Q9UKW6-2 1-255); conditions: protein: recombinant; tags: N-terminal GST; dsDNA, one strand shown
T11 sequence: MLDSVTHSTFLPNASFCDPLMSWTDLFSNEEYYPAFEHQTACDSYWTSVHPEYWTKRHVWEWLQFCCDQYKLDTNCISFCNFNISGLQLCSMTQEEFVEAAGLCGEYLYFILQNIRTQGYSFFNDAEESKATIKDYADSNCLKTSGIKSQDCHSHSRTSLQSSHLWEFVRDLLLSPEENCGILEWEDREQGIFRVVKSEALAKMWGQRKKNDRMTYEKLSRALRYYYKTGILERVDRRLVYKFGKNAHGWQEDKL
Method in brief: as §1

ETV3 = target: T12, ETV3 (Homo sapiens, UniProt P41162-2 1-143); conditions: protein: recombinant; tags: N-terminal GST; dsDNA, one strand shown
T12 sequence: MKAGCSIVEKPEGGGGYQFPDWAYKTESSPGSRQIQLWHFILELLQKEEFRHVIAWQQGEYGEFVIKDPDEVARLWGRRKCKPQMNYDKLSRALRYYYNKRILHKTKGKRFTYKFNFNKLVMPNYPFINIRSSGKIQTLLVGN
Method in brief: as §1

ETV6 = ETV6 (Homo sapiens, UniProt P41212 1-452); conditions: protein: recombinant; tags: N-terminal GST; dsDNA, one strand shown
Method in brief: as §1

Sequence of ELF4 (Q99607 whole entry): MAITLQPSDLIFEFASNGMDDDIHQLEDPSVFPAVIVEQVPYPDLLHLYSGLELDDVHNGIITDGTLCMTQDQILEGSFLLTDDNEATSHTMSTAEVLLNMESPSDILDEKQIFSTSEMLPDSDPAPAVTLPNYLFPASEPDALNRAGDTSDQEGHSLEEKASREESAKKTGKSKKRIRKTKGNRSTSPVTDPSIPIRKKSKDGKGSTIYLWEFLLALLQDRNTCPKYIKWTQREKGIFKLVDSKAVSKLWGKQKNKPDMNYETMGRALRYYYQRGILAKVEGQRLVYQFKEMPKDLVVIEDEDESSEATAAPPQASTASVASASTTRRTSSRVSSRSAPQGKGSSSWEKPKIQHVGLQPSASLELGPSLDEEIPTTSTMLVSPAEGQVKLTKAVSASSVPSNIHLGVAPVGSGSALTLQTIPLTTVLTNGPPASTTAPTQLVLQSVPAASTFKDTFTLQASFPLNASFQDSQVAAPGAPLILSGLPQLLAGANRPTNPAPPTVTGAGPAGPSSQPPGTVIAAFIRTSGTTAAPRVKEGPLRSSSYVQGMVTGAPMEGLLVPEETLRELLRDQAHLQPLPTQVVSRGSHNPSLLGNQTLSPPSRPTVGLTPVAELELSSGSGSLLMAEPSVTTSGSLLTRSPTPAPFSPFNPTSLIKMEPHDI
Sequence of HSF1 (Q00613 whole entry): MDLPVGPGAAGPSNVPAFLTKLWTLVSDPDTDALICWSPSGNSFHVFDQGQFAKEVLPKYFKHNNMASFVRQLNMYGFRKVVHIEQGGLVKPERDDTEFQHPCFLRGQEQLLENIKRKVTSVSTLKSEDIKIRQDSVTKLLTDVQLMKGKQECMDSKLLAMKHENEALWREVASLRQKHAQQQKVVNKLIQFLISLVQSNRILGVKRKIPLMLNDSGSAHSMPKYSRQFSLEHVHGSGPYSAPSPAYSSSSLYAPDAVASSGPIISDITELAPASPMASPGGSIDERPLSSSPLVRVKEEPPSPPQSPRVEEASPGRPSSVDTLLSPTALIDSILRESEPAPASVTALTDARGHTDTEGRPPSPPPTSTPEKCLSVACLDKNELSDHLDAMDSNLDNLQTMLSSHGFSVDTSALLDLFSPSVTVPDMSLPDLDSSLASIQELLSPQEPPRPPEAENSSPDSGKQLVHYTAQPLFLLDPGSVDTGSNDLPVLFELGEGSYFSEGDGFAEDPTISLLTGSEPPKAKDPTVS
Sequence of ETV1 (P50549 whole entry): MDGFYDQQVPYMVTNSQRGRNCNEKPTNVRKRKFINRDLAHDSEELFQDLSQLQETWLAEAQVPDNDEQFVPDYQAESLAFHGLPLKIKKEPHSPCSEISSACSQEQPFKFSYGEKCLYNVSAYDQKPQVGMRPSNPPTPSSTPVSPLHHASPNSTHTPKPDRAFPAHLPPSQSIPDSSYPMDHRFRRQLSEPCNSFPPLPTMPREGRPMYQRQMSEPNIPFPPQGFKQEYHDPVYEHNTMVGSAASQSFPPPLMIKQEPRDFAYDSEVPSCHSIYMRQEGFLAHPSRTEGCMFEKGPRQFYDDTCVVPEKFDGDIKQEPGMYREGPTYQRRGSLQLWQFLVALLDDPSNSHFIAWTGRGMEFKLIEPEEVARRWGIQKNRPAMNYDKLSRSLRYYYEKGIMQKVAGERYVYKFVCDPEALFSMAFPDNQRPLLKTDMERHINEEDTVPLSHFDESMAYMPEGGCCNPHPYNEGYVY
Sequence of ETV5 (P41161 whole entry): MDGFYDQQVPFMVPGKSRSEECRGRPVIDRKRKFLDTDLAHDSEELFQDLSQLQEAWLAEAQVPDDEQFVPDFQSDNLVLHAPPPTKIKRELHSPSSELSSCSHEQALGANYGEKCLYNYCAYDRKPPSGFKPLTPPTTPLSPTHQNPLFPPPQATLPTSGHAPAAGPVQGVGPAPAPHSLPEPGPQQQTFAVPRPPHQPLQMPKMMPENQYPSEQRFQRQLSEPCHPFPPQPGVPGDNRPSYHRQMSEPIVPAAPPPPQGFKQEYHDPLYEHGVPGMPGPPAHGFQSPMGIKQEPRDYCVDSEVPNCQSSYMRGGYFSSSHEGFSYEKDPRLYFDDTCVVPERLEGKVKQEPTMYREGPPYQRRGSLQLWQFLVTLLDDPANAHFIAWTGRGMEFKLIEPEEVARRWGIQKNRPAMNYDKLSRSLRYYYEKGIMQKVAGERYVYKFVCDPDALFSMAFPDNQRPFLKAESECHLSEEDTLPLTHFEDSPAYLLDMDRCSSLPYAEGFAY
Sequence of ETV6 (P41212 whole entry): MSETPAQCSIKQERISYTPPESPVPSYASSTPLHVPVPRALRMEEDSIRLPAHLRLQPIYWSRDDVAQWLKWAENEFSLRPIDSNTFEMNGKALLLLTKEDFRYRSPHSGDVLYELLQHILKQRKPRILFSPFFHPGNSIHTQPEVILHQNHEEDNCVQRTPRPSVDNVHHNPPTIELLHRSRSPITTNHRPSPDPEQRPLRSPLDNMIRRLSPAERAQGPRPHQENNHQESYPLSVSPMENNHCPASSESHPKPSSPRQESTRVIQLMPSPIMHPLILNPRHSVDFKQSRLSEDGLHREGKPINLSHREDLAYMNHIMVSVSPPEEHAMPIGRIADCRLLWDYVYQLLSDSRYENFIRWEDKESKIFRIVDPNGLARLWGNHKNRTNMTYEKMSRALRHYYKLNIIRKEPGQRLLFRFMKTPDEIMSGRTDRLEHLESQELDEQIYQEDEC

Sequence	binding signal (FEV)	binding signal (ETV5)	binding signal (HSF1)	binding signal (SPIC)	binding signal (ELF4)	binding signal (ELK4)	binding signal (ETV2)	binding signal (ELF3)	binding signal (ETV1)	binding signal (ERF)	binding signal (ETV3L)	binding signal (ETS2)	binding signal (SPDEF)	binding signal (ETV7)	binding signal (ELF5)	binding signal (ETV3)	binding signal (ETV6)
CACGAA	1.09 fold enrichment (6-mer frequency, TF over GST control)	1.1 fold enrichment (6-mer frequency, TF over GST control)	1.39 fold enrichment (6-mer frequency, TF over GST control)	1.12 fold enrichment (6-mer frequency, TF over GST control)	1.2 fold enrichment (6-mer frequency, TF over GST control)	1.3 fold enrichment (6-mer frequency, TF over GST control)	1.18 fold enrichment (6-mer frequency, TF over GST control)	1.07 fold enrichment (6-mer frequency, TF over GST control)	1.14 fold enrichment (6-mer frequency, TF over GST control)	1.18 fold enrichment (6-mer frequency, TF over GST control)	1.01 fold enrichment (6-mer frequency, TF over GST control)	1.12 fold enrichment (6-mer frequency, TF over GST control)	1.08 fold enrichment (6-mer frequency, TF over GST control)	1.16 fold enrichment (6-mer frequency, TF over GST control)	1.02 fold enrichment (6-mer frequency, TF over GST control)	1.05 fold enrichment (6-mer frequency, TF over GST control)	1.07 fold enrichment (6-mer frequency, TF over GST control)
CACTGC	1.38 fold enrichment (6-mer frequency, TF over GST control)	1.37 fold enrichment (6-mer frequency, TF over GST control)	1.04 fold enrichment (6-mer frequency, TF over GST control)	1.46 fold enrichment (6-mer frequency, TF over GST control)	1.32 fold enrichment (6-mer frequency, TF over GST control)	1.43 fold enrichment (6-mer frequency, TF over GST control)	1.28 fold enrichment (6-mer frequency, TF over GST control)	1.15 fold enrichment (6-mer frequency, TF over GST control)	1.36 fold enrichment (6-mer frequency, TF over GST control)	1.38 fold enrichment (6-mer frequency, TF over GST control)	1.59 fold enrichment (6-mer frequency, TF over GST control)	1.4 fold enrichment (6-mer frequency, TF over GST control)	1.42 fold enrichment (6-mer frequency, TF over GST control)	1.42 fold enrichment (6-mer frequency, TF over GST control)	1.23 fold enrichment (6-mer frequency, TF over GST control)	1.26 fold enrichment (6-mer frequency, TF over GST control)	1.41 fold enrichment (6-mer frequency, TF over GST control)
